# Data published in PubChem BioAssay.
# Activity calls are given as the source filed them.
# Key:
# [1] = test system: Human papillomavirus type 1a protein E7 (residues 44-93); assay: HPV1a E7 fragment binders on microarrays, primary screen, biochemical, small-molecule microarray, residues 44-93, 635 nm fluorescence (AID 1108); conditions: small-molecule microarray binding, fluorescence 635 nm; higher = more signal;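 further: E7 fragment applied at 1 µg/mL in TBST for 1 h at 4 C; score combines spot fluorescence with its signal to noise ratio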
# [2] = modulators of HCV replicon luciferase signal, primary screen, HCV replication inhibitor project, Huh7 cells, luciferase reporter (AID 1109); conditions: 48 h, higher = more signal;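 further: huh7 hepatoma cells harbouring a luciferase neomycin HCV replicon reporter; luciferase luminescence as measure of HCV replicon replication; test concentration not given here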
# [3] = molecular target: Left-right determination factor 2 (Homo sapiens) (UniProt O00292); assay: LEFTY2 binders on small-molecule microarrays, primary screen, biochemical, small-molecule microarray, 635 nm fluorescence scan (AID 1110); conditions: LEFTY2 binding, higher = more signal
# Sequence of Left-right determination factor 2 (Homo sapiens) (O00292 whole entry, looked up): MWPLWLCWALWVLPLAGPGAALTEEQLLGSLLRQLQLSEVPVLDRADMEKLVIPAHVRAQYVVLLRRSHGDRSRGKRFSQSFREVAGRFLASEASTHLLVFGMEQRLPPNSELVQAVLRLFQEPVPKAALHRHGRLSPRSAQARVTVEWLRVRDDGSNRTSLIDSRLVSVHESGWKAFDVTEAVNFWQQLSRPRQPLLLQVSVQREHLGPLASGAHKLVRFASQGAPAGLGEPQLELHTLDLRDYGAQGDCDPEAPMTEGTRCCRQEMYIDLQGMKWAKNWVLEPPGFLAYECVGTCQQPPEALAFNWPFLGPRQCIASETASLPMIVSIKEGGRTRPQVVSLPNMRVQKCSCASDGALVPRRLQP
# [4] = molecular target: Calmodulin-1 (Homo sapiens) (UniProt P0DP23); assay: CALM1 binders on microarrays, EGTA buffer, profiling panel, biochemical, small-molecule microarray, Cy5-labelled CALM1 (AID 1111); conditions: Cy5-CALM1 binding fluorescence, higher = more signal;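 further: labelled calmodulin applied in Tris saline Tween buffer holding calcium plus EGTA and DTT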
# [5] = molecular target: Calmodulin-1 (Homo sapiens) (UniProt P0DP23); assay: calcium-bound CALM1 binders on microarrays, profiling panel, artefact control for SMM control-protein annotation, biochemical, small-molecule microarray, Cy5-labelled CALM1, plus calcium (AID 1112); conditions: Cy5-CALM1 binding fluorescence, higher = more signal;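 further: score merges spot fluorescence with signal to noise from triplicate slides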
# [6] = small-molecule microarray binders of probe aWnt5a, primary screen, biochemical, biotinylated probe, 635/667 nm fluorescence (AID 1113); conditions: higher = more signal;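 further: score merges 667 nm fluorescence intensity with signal-to-noise per printed feature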
# [7] = small-molecule microarray binders of probe aShh, primary screen, biochemical, biotinylated probe, 635/667 nm fluorescence (AID 1114); conditions: higher = more signal;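 further: probe is biotin-labelled aShh protein from a stem cell growth factor screen; measures binding of labelled protein to compounds printed on the slide; score merges feature fluorescence at 667 nm with signal-to-noise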
# [8] = small-molecule microarray binders of probe aNog, primary screen, biochemical, biotinylated probe, 635/667 nm fluorescence (AID 1115); conditions: higher = more signal;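 further: probe is biotinylated aNog protein used at 0.15 µg/mL for 1 h at 4 C; z-score combines 667 nm fluorescence of each spot with its signal to noise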
# [9] = molecular target: Torsin-1A-interacting protein 1 (Homo sapiens) (UniProt Q5JTV8); assay: LAP1 binders from COS7 cell lysate, primary screen, small-molecule microarray, 635/667 nm fluorescence (AID 1116); conditions: COS7-hLAP1 lysate binding, 635 nm fluorescence, higher = more signal
# Sequence of Torsin-1A-interacting protein 1 (Homo sapiens) (Q5JTV8 whole entry, looked up): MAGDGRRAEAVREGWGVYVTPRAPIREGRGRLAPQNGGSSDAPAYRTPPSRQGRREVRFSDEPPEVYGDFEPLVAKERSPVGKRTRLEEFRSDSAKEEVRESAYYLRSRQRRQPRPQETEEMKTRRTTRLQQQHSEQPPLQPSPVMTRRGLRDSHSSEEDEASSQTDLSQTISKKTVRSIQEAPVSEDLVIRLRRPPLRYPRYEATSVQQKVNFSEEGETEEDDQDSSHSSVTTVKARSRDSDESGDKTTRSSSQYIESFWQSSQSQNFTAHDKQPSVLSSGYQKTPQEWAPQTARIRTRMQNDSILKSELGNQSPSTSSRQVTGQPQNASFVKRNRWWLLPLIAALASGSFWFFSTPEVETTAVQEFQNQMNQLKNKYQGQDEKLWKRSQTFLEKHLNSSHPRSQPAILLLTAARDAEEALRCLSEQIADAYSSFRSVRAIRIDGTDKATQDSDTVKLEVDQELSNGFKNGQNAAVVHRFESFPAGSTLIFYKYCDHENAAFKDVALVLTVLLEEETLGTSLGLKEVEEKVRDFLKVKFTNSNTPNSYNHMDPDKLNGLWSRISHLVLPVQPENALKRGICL
# [10] = molecular target: Alpha-bungarotoxin (Bungarus multicinctus) (UniProt P60615); assay: alpha-bungarotoxin binders on microarray, profiling panel, artefact control for SMM control protein annotation, biochemical, small-molecule microarray, Alexa647 label, 635/667 nm fluorescence (AID 1117); conditions: alpha-BTX-A647 binding fluorescence, higher = more signal
# Sequence of Alpha-bungarotoxin (Bungarus multicinctus) (P60615 whole entry, looked up): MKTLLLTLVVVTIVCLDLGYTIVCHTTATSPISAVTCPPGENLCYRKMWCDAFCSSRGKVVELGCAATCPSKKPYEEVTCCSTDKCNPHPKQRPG
# Albumin (Bos taurus) = Albumin (Bos taurus) (UniProt P02769); assay: bovine serum albumin binders on microarray, profiling panel, artefact control for SMM control protein annotation, biochemical, small-molecule microarray, Alexa647 label, 635/667 nm fluorescence (AID 1118); conditions: BSA-A647 binding, fluorescence 635 nm, higher = more signal;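 further: score merges 667 nm emission intensity and signal-to-noise per printed compound spot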
# Sequence of Albumin (Bos taurus) (P02769 whole entry, looked up): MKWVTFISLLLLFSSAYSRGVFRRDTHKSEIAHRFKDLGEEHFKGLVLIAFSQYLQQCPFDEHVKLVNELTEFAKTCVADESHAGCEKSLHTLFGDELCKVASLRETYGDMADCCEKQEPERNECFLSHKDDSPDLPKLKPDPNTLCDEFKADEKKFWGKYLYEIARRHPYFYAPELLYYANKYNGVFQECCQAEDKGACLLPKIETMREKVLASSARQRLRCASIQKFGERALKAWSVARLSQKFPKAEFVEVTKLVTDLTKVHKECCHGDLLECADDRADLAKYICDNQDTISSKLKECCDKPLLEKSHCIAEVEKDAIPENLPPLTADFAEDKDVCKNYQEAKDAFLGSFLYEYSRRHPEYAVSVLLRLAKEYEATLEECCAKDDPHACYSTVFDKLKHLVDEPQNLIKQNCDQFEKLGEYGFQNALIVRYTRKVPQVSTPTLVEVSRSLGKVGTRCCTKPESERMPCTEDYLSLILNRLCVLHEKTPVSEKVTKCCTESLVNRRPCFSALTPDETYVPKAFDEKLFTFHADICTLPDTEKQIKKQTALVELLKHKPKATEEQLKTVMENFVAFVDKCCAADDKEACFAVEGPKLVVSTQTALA
# [11] = small-molecule microarray binders of probe aXIP, primary screen, biochemical, NeuroSMM set, 635/667 nm fluorescence (AID 1119); conditions: higher = more signal, called active from +8 up or from −8 down;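 further: probe is the protein aXip251-270 applied at 1 µg/mL to compound-printed slides; binding of probe to printed compounds measured as 667 nm fluorescence plus signal to noise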
# [12] = small-molecule binders of probe aNOTCH3, primary screen, biochemical, small-molecule microarray, 635/667 nm fluorescence (AID 1120); conditions: higher = more signal;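 further: probe is a biotin-tagged antibody raised against NOTCH3 rather than NOTCH3 protein; score merges spot fluorescence near 667 nm with spot signal to noise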
# [13] = small-molecule binders of probe aNOTCH2, primary screen, biochemical, small-molecule microarray, 635/667 nm fluorescence (AID 1121); conditions: higher = more signal;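 further: score merges feature fluorescence read at 667 nm with its signal to noise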
# [14] = molecular target: Carbonic anhydrase 2 (Homo sapiens) (UniProt P00918); assay: CAII small-molecule binders, profiling panel, biochemical, small-molecule microarray, Alexa647-labelled CAII (AID 1122); conditions: CAII-A647 binding fluorescence, higher = more signal
# [15] = COS7 lysate on small-molecule microarray, probe aHis, 635 nm (AID 1123); conditions: COS7 cell lysate, fluorescence, higher = more signal;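 further: z-score combines 667nm fluorescence intensity with signal-to-noise per printed compound spot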
# [16] = compound binding in COS7 lysate, probe aLAP1, primary screen, cell lysate, small-molecule microarray (AID 1124); conditions: probe aLAP1, fluorescence, higher = more signal;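 further: lysate comes from COS7 cells expressing LAP1 and is applied at 0.3 µg/mL; score merges spot fluorescence near 667 nm with signal-to-noise over triplicate slides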
# Sam68 (KHDRBS1) = assay: Sam68 small-molecule binders, primary screen, biochemical, small-molecule microarray, 635 nm fluorescence (AID 1125); conditions: small-molecule microarray binding, higher = more signal;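 further: score merges 667 nm channel intensity with signal to noise over triplicate slides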
# [17] = test system: Chordin-like protein 2 (CHRDL2); assay: CHRDL2 small-molecule binders, primary screen, biochemical, small-molecule microarray, 635 nm fluorescence (AID 1126); conditions: small-molecule microarray binding, fluorescence 635 nm; higher = more signal;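 further: printed compound slides probed with Chrdl2 protein at 4 µg/mL for 1 h at 4 C; score merges 667 nm emission intensity with signal to noise over three replicate slides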
# [18] = molecular target: Concanavalin-A (Canavalia ensiformis) (UniProt P02866); assay: ConA small-molecule binders, primary screen, artefact control for SMM control protein annotation, biochemical, small-molecule microarray, Alexa647 label, 635 nm (AID 1127); conditions: ConA-A647 binding fluorescence, higher = more signal;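 further: z combines 667 nm emission intensity with signal-to-noise across three replicate slides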
# Sequence of Concanavalin-A (Canavalia ensiformis) (P02866 whole entry, looked up): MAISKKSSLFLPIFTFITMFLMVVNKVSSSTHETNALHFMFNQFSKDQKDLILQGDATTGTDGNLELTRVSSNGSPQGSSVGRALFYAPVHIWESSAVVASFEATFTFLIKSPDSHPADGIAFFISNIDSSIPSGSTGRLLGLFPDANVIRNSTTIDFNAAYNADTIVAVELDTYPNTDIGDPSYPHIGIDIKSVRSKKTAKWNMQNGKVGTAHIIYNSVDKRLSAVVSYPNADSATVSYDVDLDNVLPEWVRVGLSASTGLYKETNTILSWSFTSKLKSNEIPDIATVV
Compound,composite z-score [1],z-score [2],composite z-score [3],composite z-score [4],composite z-score [5],composite z-score [6],composite z-score [7],composite z-score [8],composite z-score [9],composite z-score [10],composite z-score (Albumin (Bos taurus)),composite Z-score [11],composite z-score [12],composite z-score [13],composite z-score [14],composite z-score [15],composite z-score [16],composite z-score (Sam68 (KHDRBS1)),composite z-score [17],composite z-score [18]
C/C=C\[C@@H](NCc1ccccc1Br)[C@@H](O)Cc1ccccc1,-0.594,-3.08,-0.472,-0.64,0.0924,-0.12,-0.291,-0.18,-0.541,-0.791,0.099,0.168 (inactive),-0.221,-0.13,-0.263,-0.103,-0.0543,-0.636,-1.02,-0.342
CCCCC(=C=CC[C@H](O)c1ccccc1OCCO)C[C@H](O)COCc1ccccc1,-0.156,-1.92,-0.233,1.22,0.768,-0.124,-0.138,0,1.65,1.04,0.355,2.26 (inactive),-0.0362,-0.147,0.669,0.0513,1.27,-0.0664,-0.632,0.874
C[C@H](c1ccccc1)N1C(=O)[C@H]2[C@@H]3C(=CC[C@H]2C1=O)C(=O)[C@H]1O[C@H]1[C@H]3O,-0.546,-4.71,0.429,-0.119,-0.932,-0.0405,0.0402,-0.416,0.326,-0.0114,0.166,-0.0238 (inactive),-0.111,-0.147,-0.182,-0.51,0.172,-0.136,1.02,0.471
CC1CC/C=C\[C@H]2OC34C=CCN(C(C)C)C(=O)[C@H]3N(CCCO)C(=O)[C@@H]4C2C(=O)O1 (stereo not given in full),-0.249,-0.513,-0.523,-1.04,0.271,-0.184,-0.181,-0.0898,0.646,-1.54,0.468,-1.03 (inactive),-0.0018,-0.0621,0.9,0.702,0.962,-0.499,-0.951,-1.74
CCOC(=O)CCN1C(=O)[C@H]2[C@H]3[C@H](O)[C@H](O)CC(=NOC[C@@H](O)COCc4ccco4)[C@H]3CC[C@H]2C1=O,1.11,-2.99,0.622,-0.039,-0.438,-0.152,-0.0769,-0.0446,0.0386,0.351,0.494,-0.0692 (inactive),0.0059,-0.171,0.0762,-0.128,0.0706,1.32,-0.173,0.66
CC(CCN1CCc2nc(-c3ccccc3)c(-c3ccccc3)cc2C1)=NOC(C)CN1CCCCc2nc(C)c(C)cc21 (stereo not given),1.27,-2.03,0.573,0.578,-0.0705,-0.0819,-0.202,-0.077,0.787,0.799,0.56,0.766 (inactive),0.0379,-0.14,0.209,0.789,0.154,1.28,0.308,1.05
COC(=O)[C@H](C)NC(=O)CCC1CC(OC(=O)NCc2ccc3c(c2)OCO3)CC2(CCCC(COC(=O)NCCOc3ccccc3)O2)O1 (stereo not given in full),0.966,-0.424,0.581,-0.0874,-0.604,-0.129,-0.138,-0.283,0.267,0.83,0.469,0.794 (inactive),0.14,-0.0889,0.356,0.508,0.114,1.3,0.344,0.906
O=C1[C@H]2[C@H]3[C@H](O)[C@H](O)CC(=NO[C@@H]4O[C@H](CO)[C@@H](O)[C@H](O)[C@H]4O)[C@@H]3CC[C@H]2C(=O)N1Cc1ccc2c(c1)OCO2,1.13,0.363,0.387,0.0102,-0.566,-0.0519,-0.403,-0.244,0.715,0.378,-0.037,0.484 (inactive),-0.004,-0.18,0.376,0.542,-0.211,0.907,0.538,0.211
CC(C)(C)OC(=O)CC[C@]1(C(=O)NCc2ccccc2)N=C(c2ccc(OCCCO)cc2)O[C@H]1c1ccccc1,1.02,-2.44,-0.598,1.91,0.683,0.257,0.147,-0.198,1.6,1.53,0.912,-0.0089 (inactive),0.61,0.0216,0.735,3.07,0.378,1.3,-0.672,1.11
